# Assay results from the supplement of paper PMC9135407.
# Several values for one entry are separate records, joined by “and”; a condition that tells them apart may be missing. Identical values can stand only once. Counter-ions that a name gives are not always drawn. The campaign covered roughly 5,800 compounds. About 620 (11%) showed activity. The full list was thinned out, with actives kept by preference. Values without a mark were called inactive.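 The calls were made as follows: active = score above a cut-off or among the top three wells of a plate; in these data no inactive exceeds 0.85.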
# Test system: primary human hepatic stellate cells (donor 1)
# Test: scaled lipid accumulation score (0 = DMSO-like, 1 = nortriptyline-like); higher = stronger HSC inactivation (lipid re-accumulation), active = hit call of the paper
# Settings: 48 h
# [1] = library stock concentration: 1 mM
# [2] = library stock concentration: 10 mM
# [3] = library stock concentration: 3.33 mM
# [4] = library stock concentration: 80 uM
# [5] = library stock concentration: 400 uM
# [6] = library stock concentration: 2 mM
smiles,measurement,setting,value
CC(C)(C)OC(=O)Nc1ccc(-c2cc(C(=O)NCCCCCCC(=O)NO)no2)cc1,scaled lipid accumulation score,[1],≤ 0
CC(=O)OCC(=O)[C@@]1(O)CC[C@H]2[C@@H]3C[C@H](C)C4=CC(=O)C=C[C@]4(C)[C@H]3[C@@H](O)C[C@@]21C,scaled lipid accumulation score,[2],≤ 0
CN1CCN(CCc2ccc(Cl)c(Cl)c2)CC1 [BD 1063 dihydrochloride],scaled lipid accumulation score,[2],0.684
COc1ccc(CCN(C)CCc2ccc(OC)c(OC)c2)cc1OC [YS-035 hydrochloride],scaled lipid accumulation score,[2],0.011 and 0.112
Br.Br.CN(CCc1ccc(Cl)c(Cl)c1)CCN1CCCC1 [BD 1008 dihydrobromide],scaled lipid accumulation score,[2],0.882 (active)
C[C@H](NCc1ccc(OCc2cccc(F)c2)cc1)C(N)=O [Safinamide Mesylate],scaled lipid accumulation score,[3],≤ 0
same,scaled lipid accumulation score,[2],≤ 0
CC(C)OC(=O)CCC/C=C/C[C@H]1C(=O)C[C@@H](O)[C@@H]1/C=C/[C@@H](O)COc1cccc(C(F)(F)F)c1 [9-keto Fluprostenol isopropyl ester],scaled lipid accumulation score,[1],≤ 0
"C=C1C[C@@H](O)[C@H](/C=C/[C@@H](O)C(C)(C)CCCC)[C@H]1C/C=C\CCCC(=O)O [9-deoxy-9-methylene-16,16-dimethyl Prostaglandin E2]",scaled lipid accumulation score,[1],≤ 0
CCOC(=O)c1cnc2ccc(-c3cncc(NS(=O)(=O)c4ccccc4)c3)cn12 [listing 1 of 2 here],scaled lipid accumulation score,[2],0.915 (active)
CCOC(=O)c1cnc2ccc(-c3cncc(NS(=O)(=O)c4ccccc4)c3)cn12 [listing 2 of 2 here],scaled lipid accumulation score,[3],0.492
CCCCC[C@H](O)/C=C/[C@H]1C(=O)C[C@H](O)[C@@H]1C/C=C\CCCC(=O)NCCO [Prostaglandin D2 Ethanolamide],scaled lipid accumulation score,[1],≤ 0
CCC(C)C1OC2(CCC1C)CC1CC(CC=C(C)C(OC3CC(OC)C(OC4CC(OC)C(O)C(C)O4)C(C)O3)C(C)C=CC=C3COC4C(O)C(C)=CC(C(=O)O1)C34O)O2 (stereo unspecified) [Ivermectin],scaled lipid accumulation score,[3],0.007
same,scaled lipid accumulation score,[2],0.198
CCC(=O)NC[C@H](Cc1ccc(OCCc2nc(-c3ccccc3)oc2C)cc1)N/C(C)=C\C(=O)c1ccc(C(F)(F)F)cc1,scaled lipid accumulation score,[2],≤ -0.001
NC[C@H]1CC[C@H](C(=O)Oc2ccc(CCC(=O)O)cc2)CC1,scaled lipid accumulation score,[2],≤ 0
COC(=O)N[C@@H](C)CNc1nccc(-c2cn(C(C)C)nc2-c2cc(Cl)cc(NS(C)(=O)=O)c2F)n1,scaled lipid accumulation score,[3],≤ -0.009
same,scaled lipid accumulation score,[2],0.655
CNCCCC12CCC(c3ccccc31)c1ccccc12.Cl [Maprotiline hydrochloride] [listing 1 of 2 here],scaled lipid accumulation score,[2],1.59 (active)
CNCCCC12CCC(c3ccccc31)c1ccccc12.Cl [Maprotiline HCl],scaled lipid accumulation score,[2],1.31 (active)
CNCCCC12CCC(c3ccccc31)c1ccccc12.Cl [Maprotiline hydrochloride] [listing 2 of 2 here],scaled lipid accumulation score,library stock concentration: 6.4 mM,1.05 (active)
same,scaled lipid accumulation score,[2],0.918 (active) and 1.23 (active)
CNCCC[C@]12CC[C@H](c3ccccc31)c1ccccc12.Cl [Maprotiline hydrochloride],scaled lipid accumulation score,,0.944 (active)
O=C(O)C1CCCNC1 (stereo unspecified),scaled lipid accumulation score,,≤ 0
same,scaled lipid accumulation score,[2],0.207
CCCCC[C@@](C)(O)/C=C/[C@@H]1[C@@H](C/C=C\CCCC(=O)O)[C@@H](O)C[C@H]1O [15(R)-15-methyl Prostaglandin F2.alpha.],scaled lipid accumulation score,[1],≤ 0
O=C(OCc1ccccc1)[C@H](O)c1ccccc1 [(R)-benzyl Mandelate],scaled lipid accumulation score,[1],≤ 0
C=C(C)[C@@H](CC=C(C)C)C[C@@]12C[C@@H](CC=C(C)C)C(C)(C)[C@@](CC=C(C)C)(C(=O)C(C(=O)c3ccc(O)c(O)c3)=C1O)C2=O [Garcinol],scaled lipid accumulation score,[4],≤ 0
same,scaled lipid accumulation score,[5],≤ 0
same,scaled lipid accumulation score,[6],≤ 0
same,scaled lipid accumulation score,[2],≤ 0
C[C@@H](N)C1CCC(C(=O)Nc2ccncc2)CC1 (stereo partly specified),scaled lipid accumulation score,[3],≤ 0
O=C(O)CCCC[C@@H]1CCSS1 [Thioctic acid],scaled lipid accumulation score,[2],≤ -0.027
CC/C(=C\C(=N\O)C(N)=O)C(C)[N+](=O)[O-] (stereo unspecified),scaled lipid accumulation score,[1],≤ 0
CC(C)CCC[C@@H](C)CCC[C@@H](C)CCCC(C)CC(=O)O (stereo partly specified) [Phytanic Acid],scaled lipid accumulation score,[1],0.028
O=C(NCCS(=O)(=O)c1ccc(C(F)(F)F)cn1)c1ccc(Cl)cc1,scaled lipid accumulation score,[3],≤ -0.009
same,scaled lipid accumulation score,[2],≤ 0
Cc1nc(Nc2ncc(C(=O)Nc3c(C)cccc3Cl)s2)cc(N2CCN(CCO)CC2)n1 [listing 1 of 2 here],scaled lipid accumulation score,[5],0.775
same,scaled lipid accumulation score,[2],0.677
C=CC(=O)Nc1cccc(Sc2nc(Nc3ccc(N4CCN(C)CC4)cc3)ncc2Cl)c1,scaled lipid accumulation score,[3],≤ 0
same,scaled lipid accumulation score,[2],0.466
Cc1nc(Nc2ncc(C(=O)Nc3c(C)cccc3Cl)s2)cc(N2CCN(CCO)CC2)n1 [Dasatinib],scaled lipid accumulation score,[4],≤ 0
same,scaled lipid accumulation score,[5],0.238
same,scaled lipid accumulation score,[6],0.602
same,scaled lipid accumulation score,[3],0.43
same,scaled lipid accumulation score,[2],0.646 and 0.707
Cc1nc(Nc2ncc(C(=O)Nc3c(C)cccc3Cl)s2)cc(N2CCN(CCO)CC2)n1 [listing 2 of 2 here],scaled lipid accumulation score,[6],1.18 (active)
same,scaled lipid accumulation score,[2],1.48 (active)
O=S(=O)(c1ccccc1)N(CC(F)(F)F)c1ccc(C(O)(C(F)(F)F)C(F)(F)F)cc1,scaled lipid accumulation score,[1],0.1
same,scaled lipid accumulation score,[3],0.164
same,scaled lipid accumulation score,[2],0.741 and 0.112
N#Cc1ccc2c(c1)N(CCCN1CCC(O)CC1)c1ccccc1S2 [Periciazine],scaled lipid accumulation score,[2],0.107
CN1CCCC(CC2c3ccccc3Sc3ccccc32)C1.Cl.O (stereo unspecified) [Metixene hydrochloride],scaled lipid accumulation score,,1.12 (active)
CN1CCN(C2Cc3ccccc3Sc3ccc(Cl)cc32)CC1 (stereo unspecified),scaled lipid accumulation score,[2],0.378
"C[C@@H](O)CCC[C@@H](O)/C=C/[C@H]1C(O)CC(O)C1CCCCCCC(=O)O (stereo partly drawn) [15(R),19(R)-hydroxy Prostaglandin F1.alpha.]",scaled lipid accumulation score,[1],≤ 0
CCc1c2c(nc3ccc(O)cc13)-c1cc3c(c(=O)n1C2)COC(=O)[C@]3(O)CC,scaled lipid accumulation score,[3],≤ 0
same,scaled lipid accumulation score,[2],0.297 and ≤ -0.001
CC[C@@]1(O)C(=O)OCc2c1cc1n(c2=O)Cc2cc3c(CN(C)C)c(O)ccc3nc2-1,scaled lipid accumulation score,[2],≤ 0
CCc1c2c(nc3ccc(OC(=O)N4CCC(N5CCCCC5)CC4)cc13)-c1cc3c(c(=O)n1C2)COC(=O)[C@]3(O)CC,scaled lipid accumulation score,[2],0.226
CCc1c2c(nc3ccc(OC(=O)N4CCC(N5CCCCC5)CC4)cc13)-c1cc3c(c(=O)n1C2)COC(=O)[C@]3(O)CC [Irinotecan HCl Trihydrate],scaled lipid accumulation score,[3],≤ 0
same,scaled lipid accumulation score,[2],0.228
CC[C@@]1(O)C(=O)OCc2c1cc1n(c2=O)Cc2cc3c(CN(C)C)c(O)ccc3nc2-1 [Topotecan],scaled lipid accumulation score,library stock concentration: 4.7 mM,≤ 0
CC[C@@]1(O)C(=O)OCc2c1cc1n(c2=O)Cc2cc3c(CN(C)C)c(O)ccc3nc2-1 [Topotecan hydrochloride hydrate],scaled lipid accumulation score,[2],≤ -0.055
CC[C@@]1(O)C(=O)OCc2c1cc1n(c2=O)Cc2cc3c(CN(C)C)c(O)ccc3nc2-1 [Topotecan hydrochloride],scaled lipid accumulation score,library stock concentration: 4.4 mM,0.131
same,scaled lipid accumulation score,[2],0.196
CCc1c2c(nc3ccc(OC(=O)N4CCC(N5CCCCC5)CC4)cc13)-c1cc3c(c(=O)n1C2)COC(=O)[C@]3(O)CC [IRINOTECAN HCl )trihydrate)],scaled lipid accumulation score,[2],1.1 (active)
CCc1c2c(nc3ccc(OC(=O)N4CCC(N5CCCCC5)CC4)cc13)-c1cc3c(c(=O)n1C2)COC(=O)[C@]3(O)CC [Irinotecan hydrochloride],scaled lipid accumulation score,[2],0.299
CC[C@@]1(O)C(=O)OCc2c1cc1n(c2=O)Cc2cc3c(CN(C)C)c(O)ccc3nc2-1 [Topotecan HCl],scaled lipid accumulation score,[3],≤ 0
same,scaled lipid accumulation score,[2],≤ 0
CCc1c2c(nc3ccc(OC(=O)N4CCC(N5CCCCC5)CC4)cc13)-c1cc3c(c(=O)n1C2)COC(=O)[C@]3(O)CC [Irinotecan],scaled lipid accumulation score,[3],0.151
same,scaled lipid accumulation score,[2],0.025
N=C(N)N [Guanidine HCl],scaled lipid accumulation score,[3],≤ 0
same,scaled lipid accumulation score,[2],≤ -0.001
N=C(N)N,scaled lipid accumulation score,[2],≤ 0
CCCCC[C@H](O)/C=C/[C@H]1OC(O)C[C@H](O)[C@@H]1CCCCCCC(=O)O (stereo partly specified) [Thromboxane B1],scaled lipid accumulation score,[1],0.131
C#CCCCCCCCCCCCC(O)CC(O)CO (stereo unspecified) [Avocadyne],scaled lipid accumulation score,[2],0.005
COc1ccccc1N1CCN(CCCNc2cc(=O)n(C)c(=O)n2C)CC1 [Urapidil],scaled lipid accumulation score,[2],≤ -0.027
COc1ccccc1N1CCN(CCCCNC(=O)c2ccc(-c3ccc(C(C)=O)cc3)cc2)CC1,scaled lipid accumulation score,[2],0.934 (active)
COc1ccccc1N1CCN(CCCNc2cc(=O)n(C)c(=O)n2C)CC1 [Urapidil hydrochloride],scaled lipid accumulation score,,≤ 0
same,scaled lipid accumulation score,[2],≤ 0 and 0.02
COc1ccccc1N1CCN(CCCNc2cc(=O)n(C)c(=O)n2C)CC1,scaled lipid accumulation score,[2],≤ 0
Cl.O=C(NCCCCN1CCN(c2cccc(Cl)c2Cl)CC1)c1ccc2c(c1)Cc1ccccc1-2,scaled lipid accumulation score,[2],0.884 (active)
"Cc1cccc(C(=O)NCN2CCN(c3ccccc3C#N)CC2)c1 [PD 168,077 maleate]",scaled lipid accumulation score,[2],≤ 0
COc1ccccc1N1CCN(CCCNc2cc(=O)n(C)c(=O)n2C)CC1 [Urapidil HCl],scaled lipid accumulation score,[3],≤ 0
same,scaled lipid accumulation score,[2],≤ 0
"COc1ccccc1N1CCN(CCCNc2c(C)c(=O)n(C)c(=O)n2C)CC1 [Urapidil, 5-Methyl-]",scaled lipid accumulation score,[2],≤ 0
COc1cccc(C(=O)NCCN2CCN(c3ccc(Cl)cc3)CC2)c1,scaled lipid accumulation score,[2],0.314
COc1ccccc1N1CCN(CCCCNC(=O)c2ccc3ccccc3c2)CC1 [listing 1 of 2 here],scaled lipid accumulation score,,0.307
COc1ccc2cccc(N3CCN(CCNC(=O)c4ccc(F)cc4)CC3)c2c1,scaled lipid accumulation score,[2],0.585
Cc1cccc(C(=O)NCN2CCN(c3ccccc3C#N)CC2)c1,scaled lipid accumulation score,[2],0.009
COc1ccccc1N1CCN(CCCCNC(=O)c2ccc3ccccc3c2)CC1 [listing 2 of 2 here],scaled lipid accumulation score,[2],1.01 (active)
